# Laboratory results: PubChem BioAssay (NCI)
# The panel holds about 83,000 compounds, 20% with a hit somewhere; the sample as a whole holds those more often.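 Growth was measured after 48 h exposure to one concentration of compound in 96-well plates. Values under 10 count as active.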 A number with no mark means an inactive call. Active and inactive are the calls of the source.
# Experiments:
# Experiment in all cases: NCI-60 one-dose screen, 48 h (100 = growth as untreated, 0 = no growth, -100 = all killed)
# HT29 colon = conditions: 10 µM unless noted
# SNB-19 CNS = conditions: 10 µM unless noted
# U251 CNS = conditions: 10 µM unless noted
# PC-3 prostate = conditions: 10 µM unless noted
# SK-MEL-5 melanoma = conditions: 10 µM unless noted
# UACC-62 melanoma = conditions: 10 µM unless noted
# LOX IMVI melanoma = conditions: 10 µM unless noted
# SK-MEL-28 melanoma = conditions: 10 µM unless noted
# EKVX NSCLC = conditions: 10 µM unless noted
# SN12C renal = conditions: 10 µM unless noted
# UO-31 renal = conditions: 10 µM unless noted
# TK-10 renal = conditions: 10 µM unless noted
# ACHN renal = conditions: 10 µM unless noted
# CAKI-1 renal = conditions: 10 µM unless noted
# A498 renal = conditions: 10 µM unless noted
# MOLT-4 leukemia = conditions: 10 µM unless noted
# CCRF-CEM leukemia = conditions: 10 µM unless noted
# SK-MEL-2 melanoma = conditions: 10 µM unless noted
# SNB-75 CNS = conditions: 10 µM
Compound,growth (HT29 colon),growth (SNB-19 CNS),growth (U251 CNS),growth (PC-3 prostate),growth (SK-MEL-5 melanoma),growth (UACC-62 melanoma),growth (LOX IMVI melanoma),growth (SK-MEL-28 melanoma),growth (EKVX NSCLC),growth (SN12C renal),growth (UO-31 renal),growth (TK-10 renal),growth (ACHN renal),growth (CAKI-1 renal),growth (A498 renal),growth (MOLT-4 leukemia),growth (CCRF-CEM leukemia),growth (SK-MEL-2 melanoma),growth (SNB-75 CNS)
COc1ccc(-c2ccc(C)n2-c2ccc(-c3nc4ccccc4s3)cc2)cc1,92%,91.9%,90%,91.6%,102%,86.1%,88.3%,113%,78%,86.6%,86.6%,119%,90.9%,76%,65.7%,81.8%,–,–,–
CCN(CC)CCOC(=O)C(c1ccccc1)(c1ccccc1)C(C)C,61.4%,97.1%,87.2%,69%,90.6%,100%,71.5%,106%,81.6%,88.1%,51.7%,91.6%,92.8%,66.8%,70.5%,86.7%,86.4%,–,–
COc1cc(C(=O)/C=C/c2ccc3nc(-c4cc(F)cc(F)c4)sc3c2)cc(OC)c1OC,95.9%,98.3%,92.5%,95.1%,118%,95.6%,94.9%,106%,110%,93%,88.8%,100%,88.1%,104%,98.1%,103%,–,–,–
O=C(/C=C/c1ccccc1)c1cccc(O)c1,32.3%,–,61.9%,103%,107%,–,81.7%,104%,108%,–,72.6%,109%,–,93.6%,114%,86.7%,–,115%,–
Cc1ccc(Nc2nnc(-c3ccc(Cl)cc3)o2)c(C)c1,–,95.8%,83.8%,92.1%,92.7%,70.8%,75.9%,76.8%,–,97.7%,82.6%,102%,95.7%,89.6%,81.6%,61.7%,83.3%,67.9%,78.7%
NC(N)=N/N=C/c1ccc(-c2ccc(-c3cc(Cl)cc(Cl)c3)s2)cc1,-74.9% (active),40%,-84.1% (active),-38.5% (active),86.9%,48.2%,–,96.5%,96.1%,-53.8% (active),72.2%,-68.8% (active),-2.94% (active),50%,73%,17.4%,–,103%,–
Cc1ccc(S(=O)(=O)c2nc(-c3ccccc3)oc2S(C)(=O)=O)cc1,-6.17% (active),60.9%,60.7%,84%,88.8%,75.7%,-32.7% (active),62.6%,74.1%,0.543% (active),2.62% (active),-72.8% (active),-99.7% (active),-98.9% (active),85.2%,-16.3% (active),0.985% (active),67.5%,–
Cc1ccc(-c2cc3nc(-c4ccccc4)nc(C(Cl)Cl)n3n2)cc1,-47.1% (active),-40.1% (active),-83.5% (active),-76% (active),83.9%,-65.3% (active),–,34.6%,-68% (active),55.5%,-99.7% (active),-97.9% (active),-99.3% (active),-86.4% (active),-73.8% (active),89.3%,–,26.7%,–
COc1ccc(/C=C(\C#N)c2cc(OC)c3c(c2)OCO3)cc1,–,37.8%,20.8%,23%,-58.9% (active),39.3%,19.2%,–,50.4%,23.8%,39.9%,49.6%,–,40.7%,35.5%,7.91% (active),14.7%,43.6%,39.8%
O=C(O)C1CCCCN1c1nc(Cl)nc(Cl)n1 (stereo not drawn),106%,102%,104%,99.3%,–,99.8%,95.8%,–,99.8%,103%,98.1%,–,113%,–,90%,104%,105%,104%,–
COc1cc(-c2nc(-c3nc4ccc(Cl)cc4[nH]3)cc3c2[nH]c2ccccc23)cc(OC)c1OC,75%,79.9%,80.1%,53.2%,–,33.6%,67.8%,99.8%,–,66.1%,41.7%,93.6%,66.4%,83.7%,78%,34.4%,46.5%,62%,–
Oc1ccccc1/C=N/NC(=S)NC1CC2C=CC1C2 (stereo not drawn),–,82.3%,59.4%,75.6%,78.3%,82.9%,44.9%,83.1%,95.3%,92.8%,49.8%,103%,73.6%,67.1%,96.2%,56.6%,49.5%,–,105%
Cc1ccc(Cc2c(C=O)nc(N)[nH]c2=O)c2ccccc12,–,–,95.3%,88.8%,107%,110%,96.2%,104%,101%,96.9%,81.2%,112%,107%,92.7%,118%,86.8%,80%,–,93%
